Shown are actives, neighbours in structure and some others; about 0.88% of the full set was active somewhere.
BLM inh = Bloom syndrome helicase (human) inhibition. hit rate 0.2% among 350,000. P54132. recombinant BLM DNA unwinding, fluorescence dequenching. Potency, µM (top dose mostly 56.1 µM), most hits filed as inhibitors. AID 2528; further: nearly all actives have a fitted effect of over 35% in size
Target sequence (P54132 whole entry, looked up): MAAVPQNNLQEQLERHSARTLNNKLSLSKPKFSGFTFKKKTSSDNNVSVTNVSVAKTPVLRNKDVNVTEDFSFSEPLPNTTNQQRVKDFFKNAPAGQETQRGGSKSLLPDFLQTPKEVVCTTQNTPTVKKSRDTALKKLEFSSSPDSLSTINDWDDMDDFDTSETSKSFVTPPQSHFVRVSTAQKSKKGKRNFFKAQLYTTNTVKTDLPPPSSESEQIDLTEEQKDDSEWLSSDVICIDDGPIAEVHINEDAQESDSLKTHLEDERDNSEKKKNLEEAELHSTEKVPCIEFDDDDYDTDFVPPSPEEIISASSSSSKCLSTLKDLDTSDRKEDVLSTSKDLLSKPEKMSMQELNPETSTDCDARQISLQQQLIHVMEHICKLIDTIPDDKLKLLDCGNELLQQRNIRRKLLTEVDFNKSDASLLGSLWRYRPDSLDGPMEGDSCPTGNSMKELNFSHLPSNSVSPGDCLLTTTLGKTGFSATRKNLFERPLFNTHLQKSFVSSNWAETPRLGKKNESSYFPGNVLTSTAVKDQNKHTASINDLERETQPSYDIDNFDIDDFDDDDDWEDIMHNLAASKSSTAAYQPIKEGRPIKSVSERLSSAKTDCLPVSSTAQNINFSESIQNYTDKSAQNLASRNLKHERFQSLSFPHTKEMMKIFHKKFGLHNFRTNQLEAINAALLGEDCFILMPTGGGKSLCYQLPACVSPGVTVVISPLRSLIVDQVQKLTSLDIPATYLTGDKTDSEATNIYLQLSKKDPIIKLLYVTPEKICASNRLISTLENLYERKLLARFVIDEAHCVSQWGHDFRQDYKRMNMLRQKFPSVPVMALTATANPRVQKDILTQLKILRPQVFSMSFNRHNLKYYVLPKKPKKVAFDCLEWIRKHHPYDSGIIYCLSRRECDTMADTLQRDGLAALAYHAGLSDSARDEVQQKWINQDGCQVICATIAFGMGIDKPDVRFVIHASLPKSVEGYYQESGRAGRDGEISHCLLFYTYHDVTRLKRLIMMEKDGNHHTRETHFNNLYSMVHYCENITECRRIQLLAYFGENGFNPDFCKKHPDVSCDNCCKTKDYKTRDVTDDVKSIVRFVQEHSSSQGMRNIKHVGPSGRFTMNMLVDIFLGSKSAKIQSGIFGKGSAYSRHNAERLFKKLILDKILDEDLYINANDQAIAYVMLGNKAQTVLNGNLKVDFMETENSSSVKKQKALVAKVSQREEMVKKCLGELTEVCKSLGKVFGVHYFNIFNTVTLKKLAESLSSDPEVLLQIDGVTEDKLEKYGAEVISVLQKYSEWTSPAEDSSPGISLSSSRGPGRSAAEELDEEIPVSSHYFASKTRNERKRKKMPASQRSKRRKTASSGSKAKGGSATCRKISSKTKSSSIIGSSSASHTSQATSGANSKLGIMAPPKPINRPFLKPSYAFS
ERG-DNA inh = blocks human ERG Ets domain binding to DNA | fluorescence polarization, His-ERG Ets domain / labelled DNA | P11308 | Potency, µM (top dose mostly 76.9 µM), usual class: inhibitors | hit rate 0.028% among 370,000; active means well fitted inhibition curve with a large enough effect in the polarisation, with a control signal flat; inconclusive means small, poorly fitted or top-dose-only effect, or effect the other way, or a change in a side signal; inactive means no such curve, though single readings can be large or run the other way; the % refers to the polarisation;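 further: polarization taken with two DNA probes labelled with fluorescein and Texas red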
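His-tagged ERG Ets domain (1 uM in the protein solution; 300mM KCl, 50mM Tris-HCl, 1mM EDTA, 1mM DTT, pH 7.5) received compound, then a probe mix of 5 nM fluorescein-DNA and 100nM Texas-615-DNA. Fluorescence polarization was read for both dyes.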
APEX1 inh = inhibitors of human APE1 endonuclease; recombinant APE1, TAMRA/BHQ-2 abasic DNA cleavage fluorescence; Potency, µM (top dose mostly 65.8 µM), hits mostly inhibitors; hit rate 0.35% among 350,000; AID 2517; further: nearly all actives have a fitted effect of over 55% in size
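Readout is kinetic fluorescence (ex 525, em 598 nm) from cleavage of 50 nM TAMRA/BHQ-2 THF abasic duplex by 0.75 nM APE1, compound added 15 min beforehand at RT.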
WRN inhibitor = WRN helicase (human) inhibition. WRN helicase unwinding, fluorescent forked duplex, kinetic. Potency, µM (titrated, usually from 114 µM), usual class: inhibitors. hit rate 0.46% among 360,000; further: nearly all actives have a fitted effect of over 55% in size
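Enzyme (20 nM final) and test compound sit together 15 min at room temperature before substrate addition. Substrate is a single-forked duplex oligonucleotide (100 nM) labelled with fluorophore and quencher, with 2 mM ATP; helicase unwinding raises red fluorescence, read kinetically.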
GCN5L2 inh = GCN5L2 (KAT2A) acetyltransferase inhibition | Potency, µM (doses to about 58.9 µM), actives largely listed as inhibitors | Q92830 | hit rate 0.21% among 390,000 | GCN5L2 HAT assay, ThioGlo1 CoA-SH fluorescence
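Enzyme at 20nM final was mixed with library compounds for 15 min at room temperature. Peptide H3(1-25) at 75uM, acetyl-CoA at 70uM and ThioGlo1 at 50uM were then added. Plates were read immediately and after 20 min (Ex340nm/Em540nm).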
RECQ1 inh-1 = RECQ1 (human) helicase inhibition; AID 2549; hit rate 0.54% among 240,000; RECQ1 DNA unwinding, red fluorescence kinetic read; P46063; Potency, µM (doses to about 57.3 µM), actives largely listed as inhibitors; further: nearly all actives have a fitted effect of over 30% in size
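RECQ1T1 50 nM; forked duplex (20 bp + 30-nt ss tails) 200 nM, ATP 2 mM final; pH 8.0, 2 mM MgCl2, 2.5 ug/ml poly(dI-dC); 15 min compound preincubation; discontinuous kinetic read over 2 h at RT.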
RECQ1 conf = confirmation of human RECQ1 helicase inhibitors; shares compounds with RECQ1 inh-1; RECQ1 helicase DNA unwinding, fluorescence; Potency, µM (series often up to 229 µM), hits mostly inhibitors; hit rate 28% among 610; AID 2708; further: nearly all actives have a fitted effect of over 45% in size
ADP FP counter = counter-screen for RECQ1 inhibitors: ADP displacement | shares compounds with RECQ1 inh-1 | ADP fluorescence polarization displacement counterscreen | hit rate 27% among 530 | Potency, µM (titrated, usually from 228 µM), most hits filed as inhibitors; further: nearly all actives have a fitted effect of over 45% in size
RECQ1 inh-2 = confirmation of human RECQ1 helicase inhibitors; shares compounds with RECQ1 inh-1; recombinant RECQ1 DNA unwinding, red fluorescence; Potency, µM (top dose mostly 119 µM), most hits filed as inhibitors; hit rate 15% among 1,100; further: nearly all actives have a fitted effect of over 50% in size
Numbers stand for hits; i = inactive; ? = inconclusive; nt = not tested or not shown; [ ] = dose if it differs, or a comment. Unless noted, the call rests on the fitted dose curve; in most records, active means well fitted curve in the direction sought with a large enough effect; inconclusive means small, poorly fitted or top-dose-only effect, or another doubt; inactive means no such curve, though single readings can be large; an effect the other way counts as inactive or inconclusive.

SMILES | BLM inh | ERG-DNA inh | APEX1 inh | WRN inhibitor | GCN5L2 inh | RECQ1 inh-1 | RECQ1 conf | ADP FP counter | others
Cc1cc(C)cc(SCc2noc(C(=O)NCC3CCCO3)c2C(=O)O)c1 (centres undefined) | i | i | i | i | i | i | i | ?
CCn1c(SCC(=O)c2cc(C)n(CC3CCCO3)c2C)nc2ccccc21 (centres undefined) | i | i | i | i | i | 40µM | nt | nt | RECQ1 inh-2=i
COc1ccc(NS(=O)(=O)c2ccc(O)c(NC(=O)c3ccc(S(=O)(=O)N4CCCCCC4)cc3)c2)cc1 | i | i | i | i[11.6 µM] | i | i | i | i
O=C(c1ccc2c(=O)n(CCc3ccccc3)c(=O)[nH]c2c1)N1CCN(c2ccccc2)CC1 | i | i | i | i | i | nt | nt | nt
CCCCC[C@H](O)C/C=C1/C(=O)C=C[C@@H]1C/C=C\CCCC(=O)O | i | nt | i | nt | i | i | nt | nt
Cc1nc(/N=C(\N)NC(=O)N2c3ccccc3Sc3ccccc32)nc2ccccc12 | i | i | i | i | i | i | i | i
CC1=Nc2ccccc2/C1=C/c1sc(=N)n(-c2nccs2)c1O | i | i | i | ? | i | 17.8µM | i | i
CC(=O)Nc1ccc(NC(=O)C(OC(=O)c2ccccc2)C(OC(=O)c2ccccc2)C(=O)O)cc1 (centres undefined) | i | i | i | i | i | i | i | ?
O=C(CSc1ncnc2sc3c(c12)CCCC3)c1ccco1 | i | i | ? | i | i | ? | nt | nt | RECQ1 inh-2=i
COc1cc(-c2cc(=O)c3c(O)c(OC)c(OC)c(OC)c3o2)cc(OC)c1OC | i | i | i | i | i | i | nt | nt
N#CCCCS(=O)(=O)c1nc2ccccc2s1 | i | nt | i | nt | nt | i | nt | nt
Cc1cccc(CNC(=O)c2ccc(C)c(-n3c(C)nc4cccnc43)c2)c1 | i | i | nt | nt | i | nt | nt | nt
COc1cc(C2CC(=O)N3CN(Cc4ccco4)CSC3=C2C#N)ccc1OCc1ccccc1 (centres undefined) | i | i | i | i | ? | ? | nt | nt | RECQ1 inh-2=i
O=C(O)CCSc1nnc(COc2ccc([N+](=O)[O-])cc2)n1-c1ccccc1 | i | i | i | i | i | i | i | i
CCCCN(C)C(=O)c1ccc2c(=O)n3nc(Nc4cc(C)ccc4C)sc3nc2c1 | i | i | nt | nt | i | nt | nt | nt
OCc1ccccc1O | i | nt | i | nt | i | i | nt | nt
O=C(NCc1ccccn1)C1CCN(S(=O)(=O)c2cc(Cl)ccc2Cl)CC1 | i | i | i | i | i | ? | nt | nt | RECQ1 inh-2=i
O=C(NCc1ccc2c(c1)OCO2)C1CCCN(S(=O)(=O)c2cccnc2)C1 (centres undefined) | i | i | i | i | i | ? | nt | nt | RECQ1 inh-2=i
O=C1COc2ccc(C(=O)COC(=O)c3ccccn3)cc2N1 | nt | i | i | i | i | nt | nt | nt
O=S(=O)(c1ccccc1)n1c(C(O)c2ccccn2)cc2ccccc21 (centres undefined) | i | i | i | i | i | ? | nt | nt | RECQ1 inh-2=i
COC(=O)c1cc2ccsc2n1Cc1nc(-c2ccc(OC)cc2)oc1C | i | i | i | i | i | 32µM | nt | nt | RECQ1 inh-2=i
NS(=O)(=O)c1cccc(NS(=O)(=O)c2ccc(/C=C/C(=O)OCC(=O)c3ccc(Br)cc3)cc2)c1 | i | i | i | i | i | ? | nt | nt | RECQ1 inh-2=i

High-throughput results from PubChem.
